# Records with an inconclusive call do not appear. Active and inactive are the calls of the source. Unless noted, how the calls were made is not given here.
# Key:
# [1] = kinase inhibitors against Plasmodium liver-stage infection, cell-based, known kinase inhibitor set, luminescence, hepatoma host viability (AID 624392); details: Plasmodium liver stage in hepatoma cells, luciferase luminescence, concentration not given here; liver cell % of control: measured here: host liver cell viability; parasite % of control: stronger effect = lower value;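 further: infected cells incubated roughly two days before readout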
# [2] = modulators of glucocorticoid suppression of NF-kB, cell-based, luciferase, IL-1B stimulus, dexamethasone (AID 624486); details: NF-kB luciferase reporter, IL-1B + dexamethasone, luminescence; percent of negative control (+Dex): actives lie on both sides, concentration not given here; z-score: measured here: IL-1B alone, no Dex;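 on percent of negative control (+Dex): 100% = mean signal of vehicle control wells on the plate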
# [3] = kinase inhibitors altering Pseudomonas killing of worms, whole organism (AID 651566);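 further: tested at 14 µM; sign flipped so higher z means a lower ratio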; details: C. elegans killed by P. aeruginosa, survival ratio
# [4] = activators of macrophage pro-inflammatory response, cell-based, murine, luminescence (AID 652131); details: murine macrophage pro-inflammatory reporter, stronger effect = higher value
# [5] = target: Cellular tumor antigen p53 (Homo sapiens) (UniProt P04637); experiment: kinase inhibitors altering GFP-p53 stability in HPV16-positive cells, imaging, known kinase inhibitor set, EGFP/DsRed ratio (AID 1053116); details: stronger effect = higher value; EGFP object count: measured here: GFP-p53 positive objects count;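 further: cells exposed to compounds for 24 h at 37 °C before reading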
# Sequence of Cellular tumor antigen p53 (Homo sapiens) (P04637 whole entry, looked up): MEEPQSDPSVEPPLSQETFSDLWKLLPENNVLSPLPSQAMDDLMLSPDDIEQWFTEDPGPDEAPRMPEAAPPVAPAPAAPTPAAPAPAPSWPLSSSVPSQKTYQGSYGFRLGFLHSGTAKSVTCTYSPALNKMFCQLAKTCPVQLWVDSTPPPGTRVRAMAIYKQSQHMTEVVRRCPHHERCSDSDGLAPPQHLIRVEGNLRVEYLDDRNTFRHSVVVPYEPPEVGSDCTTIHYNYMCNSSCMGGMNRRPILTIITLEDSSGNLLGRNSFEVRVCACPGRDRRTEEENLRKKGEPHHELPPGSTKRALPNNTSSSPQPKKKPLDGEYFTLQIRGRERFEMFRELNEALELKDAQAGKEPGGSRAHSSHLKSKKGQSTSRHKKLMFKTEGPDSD
# [6] = IRF3 reporter activation in THP-1 macrophages, cell-based, PMA-stimulated THP-1, luminescence (AID 1053176); details: PMA-differentiated THP-1, IRF3 reporter luminescence; stronger effect = higher value
# [7] = survival rescue of mitochondrial mutant cells in low glucose, primary screen, MELAS cybrids, Rieske KO mouse fibroblasts, CellTiter-Glo (AID 1508586;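 active means mean z-score across replicates of 1.96 or higher in either the MELAS or the Rieske mutant cell line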;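 further: z relative to plate mean and SD of compound and empty wells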)
# [8] = sensitizers of A549 cells to miR-34 induction, primary screen, imaging, A549 dox-inducible miR-34, nuclei and caspase counts (AID 1347080;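 active means compounds whose cell count with miR-34 switched on is under 0.7 times the count with it off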); details: A549 miR-34 inducible, Hoechst nuclei count, 48 h
# [9] = viability rescue of complex I mutant cybrids, primary screen, cell-based, galactose medium, ATP luminescence (AID 1645843;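 active means z-score of at least 1.8 in each of two replicates, scored against plate mean and spread of sample wells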;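 further: positive z means more ATP and so rescue of galactose-driven cybrid death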); details: complex I mutant cybrid cells, 72 h, stronger effect = higher value
# [10] = growth inhibition of DIPG glioma cells, dose response, cell-based, SU-DIPG-XVII, MIPE5.0, CellTiter-Glo, qHTS (AID 1347060; cut-off not given, nearly all actives have AC50 up to about 26 µM;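 further: cells exposed to compound for 48 hours before viability readout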); details: SU-DIPG-XVII viability, CellTiter-Glo ATP luminescence
# [11] = viability loss in pontine glioma line – cell-based, SU-DIPG-XXV, MIPE5.0, CellTiter-Glo, qHTS, dose response (AID 1347065; cut-off not given, nearly all actives have AC50 up to about 26 µM;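 further: cells exposed to compound for 48 hours before ATP readout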); details: CellTiter-Glo ATP luminescence
# [12] = JHH-DIPG-1 glioma cell viability, MIPE5.0 library, CellTiter-Glo luminescence, qHTS (AID 1347067; cut-off not given, nearly all actives have AC50 up to about 26 µM;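 further: cells exposed to compound for 48 hours before readout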); details: JHH-DIPG-1 glioma viability, CellTiter-Glo ATP luminescence
# [13] = liver-stage malaria parasite growth inhibition, primary screen, cell-based, HepG2, luciferase luminescence, HepG2 viability (AID 624349; in the data active means parasite load remaining mostly below about 12%, no sharp cut-off; inactive means mostly above about 10%;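 further: 100% = mean of DMSO negative control wells on the same plate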); details: P. berghei liver stage in HepG2, luciferase luminescence, concentration not given here; parasite load remaining: stronger effect = lower value; viability: measured here: HepG2 viability without parasites
# [14] = MELAS cybrid survival, CellTiter-Glo 48 h, stronger effect = higher value
# [15] = Rieske KO mouse fibroblast survival, CellTiter-Glo 72 h
smiles,measurement,setting,value
O=C(NCC1CC1)c1ccc(-c2cccc(C(=O)NC3CC3)c2)cc1,liver cell % of control,[1],164%
same,parasite % of control,[1],130% (inactive)
same,percent of negative control (+Dex),[2],91.5% (inactive)
same,z-score,[2],1.28
same,z-score,[3],-0.465 (inactive)
same,z-score,[4],1.36 (inactive)
same,EGFP object count,[5],4.5
same,EGFP/DsRed ratio,[5],0.0862 (inactive)
same,fraction signal,[6],0 (inactive)
same,z-score,[7]; [14],-0.117 (inactive)
same,z-score,[7]; [15],-0.418
CN(C)c1cc2c(Nc3ccc4c(cnn4Cc4ccccc4)c3)ncnc2cn1,liver cell % of control,[1],130%
same,parasite % of control,[1],78.7% (inactive)
same,percent of negative control (+Dex),[2],68% (inactive)
same,z-score,[2],-1.64
same,z-score,[3],0.66 (inactive)
same,z-score,[4],-0.608 (inactive)
same,EGFP object count,[5],3.5
same,EGFP/DsRed ratio,[5],0.0403 (inactive)
same,fraction signal,[6],-0.004 (inactive)
same,fold change,"[8]; stronger effect = lower value, cell number ratio, induced over uninduced",1.64 (inactive)
same,fold change,[8]; measured here: relative caspase fold change +Dox/-Dox,0.646
same,cell count,"[8]; measured here: total cells with miR-34 induction, stronger effect = lower value",3320
same,cell count,[8]; measured here: total cells without miR-34 induction,2020
same,z-score,[7]; [14],-0.0495 (inactive)
same,z-score,[7]; [15],-0.233
same,z-score,[9],-0.71 (inactive)
COc1ccc(-c2oc3ncnc(N)c3c2-c2ccc(NC(=O)Nc3cc(C(F)(F)F)ccc3F)cc2)cc1,liver cell % of control,[1],50%
same,parasite % of control,[1],186% (inactive)
same,percent of negative control (+Dex),[2],93.5% (inactive)
same,z-score,[2],-2.24
same,z-score,[3],0.785 (inactive)
same,z-score,[4],-0.472 (inactive)
same,EGFP object count,[5],6
same,EGFP/DsRed ratio,[5],0.0596 (inactive)
same,fraction signal,[6],0.007 (inactive)
same,AC50,[10],3.72 µM (active)
same,AC50,[11],1.66 µM (active)
same,AC50,[12],9.34 µM (active)
same,z-score,[7]; [14],-1.1 (inactive)
same,z-score,[7]; [15],-0.0748
Cn1cc(C2=C(c3cn(CCCSC(=N)N)c4ccccc34)C(=O)NC2=O)c2ccccc21,parasite load remaining,[13],30.4% (inactive)
same,viability,[13],73.7%
same,liver cell % of control,[1],100%
same,parasite % of control,[1],330% (inactive)
same,percent of negative control (+Dex),[2],98% (inactive)
same,z-score,[2],0.705
same,EGFP object count,[5],1
same,EGFP/DsRed ratio,[5],0.00598 (inactive)
same,fraction signal,[6],-0.0115 (inactive)
same,z-score,[7]; [14],3.84 (active)
same,z-score,[7]; [15],-1.11
same,z-score,[9],-0.7 (inactive)
CN(C)c1cc2c(Nc3ccc4nc(Cc5ccccc5)[nH]c4c3)ncnc2cn1,liver cell % of control,[1],154%
same,parasite % of control,[1],105% (inactive)
same,percent of negative control (+Dex),[2],77% (inactive)
same,z-score,[2],-0.53
same,z-score,[3],0.16 (inactive)
same,z-score,[4],0.922 (inactive)
same,EGFP object count,[5],3
same,EGFP/DsRed ratio,[5],0.0121 (inactive)
same,fraction signal,[6],-0.006 (inactive)
same,z-score,[7]; [14],0.173 (inactive)
same,z-score,[7]; [15],-0.0343
FC(F)(F)CNc1nccc(-c2cnn3ncccc23)n1,liver cell % of control,[1],95.3%
same,parasite % of control,[1],264% (inactive)
same,percent of negative control (+Dex),[2],33.5% (active)
same,z-score,[2],-6.74
same,z-score,[3],-1.18 (inactive)
same,z-score,[4],-1.22 (inactive)
same,EGFP object count,[5],2
same,EGFP/DsRed ratio,[5],0.0558 (inactive)
same,fraction signal,[6],-0.0105 (inactive)
same,z-score,[7]; [14],0.365 (inactive)
same,z-score,[7]; [15],-0.533

# Reference: PubChem BioAssay
